Rac1 act GTP bind: alters GTP binding to activated mutant human Rac1 | P63000 | GST-Rac1 activated beads, fluorescent GTP binding, flow cytometry; actives lie on both sides; 100% means binding = to untreated wells | percent activity (GTP binding), % at 10 µM | actives 0.11% (n = 190,000) | AID 764;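 active means GTP binding at least 20 percentage points away from the 100% baseline, in either direction, so actives lie on both sides; inconclusive means Compound likely fluorescent itself, or too few beads counted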
Cdc42 wt GTP: modulators (inhibitors or activators) of GTP binding to human Cdc42 wildtype | percent activity (GTP binding), % at 10 µM | GST-Cdc42 beads, Bodipy-GTP binding, flow cytometry; actives lie on both sides | AID 761 | actives 0.2% (n = 190,000);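 active means percent activity GTP binding at least 20 points away from the 100% baseline, either down as inhibitor or up as activator; inconclusive means compound flagged as likely green fluorescent from well-wide comparison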;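 further: median bead fluorescence of bound Bodipy-FL-GTP at 100 nM; 0% = excess unlabeled GTP control and 100% = no compound control; below 100% means less GTP binding so inhibitor and above means activator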
Target sequence (P60953 whole entry, looked up): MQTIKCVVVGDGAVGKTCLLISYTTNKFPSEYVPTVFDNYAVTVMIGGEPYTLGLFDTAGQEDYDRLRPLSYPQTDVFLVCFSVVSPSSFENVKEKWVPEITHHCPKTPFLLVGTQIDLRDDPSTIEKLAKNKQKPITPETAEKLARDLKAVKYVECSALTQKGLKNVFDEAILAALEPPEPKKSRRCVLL
Rac1 wt GTP bind: modulators of human Rac1 wildtype GTP binding. P63000. GST-Rac1 beads, fluorescent GTP binding, flow cytometry; actives lie on both sides; 0 = cold GTP competed, 100 = untreated. GTP binding activity (% of control), % at 10 µM. actives 0.27% (n = 190,000);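 active means GTP binding activity at least 20 points away from the 100% control level, either lower or higher; inconclusive means compound flagged as likely green fluorescent, judged across all proteins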
Rab2A wt mod: changes GTP binding to wildtype dog Rab2A, up or down. GTP binding activity, % at 10 µM. GST-Rab2 wt beads, Bodipy-GTP binding, flow cytometry. AID 760. P61105. actives 0.19% (n = 190,000);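 active means GTP binding activity at least 20 points away from 100%, either lowered or raised; inconclusive means signal likely due to the compound's own green fluorescence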;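 further: 0% = beads with excess unlabeled GTP and 100% = no-compound control corrected for plate trend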
Rab7 wt modul: dog Rab7 wildtype GTP binding, inhibitors and activators; GST-Rab7 beads, fluorescent GTP binding, flow cytometry; actives lie on both sides; untreated = 100%, excess cold GTP = 0%; GTP binding activity (percent of control), % at 10 µM; actives 0.055% (n = 190,000);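 active means fluorescent GTP binding to Rab7 beads changed by at least 20 points from the 100% baseline, either direction, mostly lower; inconclusive means compound itself probably fluorescent, or too few beads counted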;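 further: median green fluorescence of bound Bodipy-FL-GTP per Rab7 bead population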
HRas wt GTP bind: modulators of GTP binding to human HRas wildtype. GST-Ras wt beads, Bodipy-FL-GTP binding, flow cytometry; actives lie on both sides. GTP binding activity, % at 10 µM. actives 0.14% (n = 190,000). AID 759;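 active means GTP binding activity at least 20% away from the 100% baseline, either lowered as inhibitor or raised as activator; inconclusive means flagged as likely green fluorescent, judged across all proteins in the well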;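 further: 0% = unlabeled GTP competition control and 100% = no-compound control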
Target sequence (P01112 whole entry, looked up): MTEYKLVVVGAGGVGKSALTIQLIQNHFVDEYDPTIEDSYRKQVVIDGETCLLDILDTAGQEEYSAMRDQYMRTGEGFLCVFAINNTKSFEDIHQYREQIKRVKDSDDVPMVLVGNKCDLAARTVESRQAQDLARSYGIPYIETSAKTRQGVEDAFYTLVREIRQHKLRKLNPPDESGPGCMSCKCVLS
Numbers without * were called inactive; ? = inconclusive; [ ] = remark or other dose. Most compounds without a hit are left out; they make up all but 0.4% or so of the library.

SMILES | Rac1 act GTP bind | Cdc42 wt GTP | Rac1 wt GTP bind | Rab2A wt mod | Rab7 wt modul | HRas wt GTP bind
CO/N=C/NC(=O)NOCc1ncc(C(F)(F)F)cc1Cl | 104 | 118 | 123*[activator] | 115 | 104 | 113
CCOc1ccc(Br)cc1C1C(C(=O)OC)=C(N)Oc2cc(N(C)C)ccc21 (stereo not drawn) | 99 | 105 | 114 | 104 | 104 | 104
O=C(Nc1cccc(O)c1)c1ccccc1 | 100 | 103 | 102 | 104 | 106 | 104
CCC(CC)C(=O)NCc1ccc(Cl)cc1 | 98 | 99 | 100 | 98 | 96 | 97
Cc1ccc(NCC(=O)c2ccccc2)cc1Cl | 92 | 93 | 91 | 88 | 82 | 78*
N#Cc1c(-c2ccccc2Cl)cc(-c2ccccc2)[nH]c1=S | 90 | 93 | 93 | 96 | 104 | 95
Cc1csc(NC(=O)c2cc(=O)[nH]c3ccc(S(=O)(=O)N4CCOCC4)cc23)n1 | 89 | 80 | 75* | 79* | 94 | 84
Cc1cc(NC(=O)CSc2nc(-c3ccccc3)c(C#N)c(=O)[nH]2)no1 | 76* | 75* | 77* | 78* | 77* | 75*
COc1cc(-c2cc(=O)c3c(O)cc(O)cc3o2)ccc1O | 88 | 82 | 78* | 83 | 93 | 83
O=C(COC(=O)c1cccnc1Cl)c1ccc(OC(F)F)cc1 | 95 | 97 | 90 | 98 | 100 | 96
Cc1ccc(Nc2c(F)c(F)c(F)c(F)c2C(=O)O)cc1 | 130*[activator] | 128*[activator] | 141*[activator] | 127*[activator] | 119 | 117
CCCc1nc2oc3c(=O)[nH]cnc3c2c2c1CCCC2 | 85 | 82 | 79* | 81 | 93 | 82
CC(=O)OC(C(=O)NC1CCCCC1)c1ccc(Cl)c(Cl)c1 (stereo not drawn) | 31* | 35* | 29* | 33* | 22* | 35*
c1ccc(Nc2nc(-c3ccccn3)cs2)cc1 | 98 | 102 | 105 | 101 | 104 | 102
Cc1cc(C)c(C)c(C(=O)c2ccccc2C(=O)O)c1C | 129*[activator] | 132*[activator] | 150*[activator] | 123*[activator] | 119 | 120*[activator]
O=C(NCc1ccccc1Cl)C1CCC(CNc2nc(=S)[nH]c3ccccc23)CC1 (stereo not drawn) | 92 | 90 | 78* | 88 | 88 | 86
CNc1ncc(C(=O)c2ccc(Br)cc2)s1 | 106 | 106 | 121*[activator] | 99 | 100 | 101
CSc1ccc(/C=N/NC(=O)c2ccccc2Cl)cc1 | 98 | 96 | 97 | 97 | 99 | 99
O=C(O)COc1ccccc1/C=N/NC(=O)c1cccc(S(=O)(=O)Nc2cccc(Cl)c2)c1 | 82 | 82 | 75* | 82 | 94 | 87
CCOC(=O)c1cnc2nc(C)nn2c1N | 95 | 92 | 95 | 99 | 100 | 97
CCC(Sc1nc(N)c(NC(=O)c2ccc(OC)cc2)c(=O)[nH]1)C(=O)O (stereo not drawn) | 94 | 95 | 94 | 98 | 103 | 95
O=C(O)c1cccc(Oc2ccc([N+](=O)[O-])cc2)c1 | 120*[activator] | 127*[activator] | 141*[activator] | 121*[activator] | 115 | 117
c1ccc2oc(-c3csc(N4CCOCC4)n3)cc2c1 | 97 | 92 | 96 | 94 | 97 | 95
O=C(C#Cc1cccc([N+](=O)[O-])c1)c1ccccc1 | 78* | 78* | 89 | 87 | 92 | 85
O=C(COC(=O)c1ccc2c(c1)C(=O)N(c1cccc3ncccc13)C2=O)c1ccc(Cl)cc1 | 86 | 89 | 82 | 83 | 90 | 90
SMILES | Rac1 act GTP bind | Cdc42 wt GTP | Rac1 wt GTP bind | Rab2A wt mod | Rab7 wt modul | HRas wt GTP bind
CCOC(=O)c1ccc(NC(=O)N2CCN(C(=O)C3CCCO3)CC2)cc1 (stereo not drawn) | 96 | 100 | 102 | 97 | 106 | 101
O=C(O)C1C2C=CC(C2)C1C(=O)N1CCOCC1 (stereo not drawn) | 37* | 39* | 33* | 36* | 22* | 43*
C=CCn1c(O)c(N=NC(=O)c2ccccc2NS(=O)(=O)c2cccs2)c2ccccc21 | 88 | 94 | 92 | 85 | 88 | 88
COc1cccc(-c2cc(C(F)(F)F)c(C#N)c(=O)[nH]2)c1 | 77* | 81 | 80 | 78* | 85 | 83
O=C(NCc1ccccc1)C1CCN(S(=O)(=O)c2ccc(Cl)cc2)CC1 | 96 | 95 | 103 | 100 | 106 | 102
Cc1ccc(CN2CCN(CC(=O)O)C2=O)cc1 | 98 | 99 | 104 | 100 | 105 | 102
Cc1cc(C)nc(NS(=O)(=O)c2ccc(N/C=C/C(=O)c3ccc(Cl)cc3)cc2)n1 | 99 | 99 | 99 | 98 | 100 | 98
COc1cccc(-c2nnc3sc(-c4ccco4)nn23)c1 | 102 | 107 | 107 | 103 | 102 | 103
Cc1c(Cl)cccc1NS(=O)(=O)c1ccc2c(c1)C1C=CCC1C(c1ccc(C(=O)O)cc1)N2 (stereo not drawn) | 73* | 78* | 84 | 80 | 92 | 83
COc1ccc(/C=C2\SC(=S)N(CCCC(=O)NNC(=O)c3ccccc3O)C2=O)cc1 | 87 | 78* | 79* | 80 | 92 | 80
NC(=O)c1cc2nc(-c3ccco3)cc(C(F)(F)F)n2n1 | 81 | 64* | 68* | 63* | 92 | 65*
COc1ccccc1C(=O)N=Nc1c(O)[nH]c2ccc([N+](=O)[O-])cc12 | 66* | 51* | 45* | 51* | 66* | 53*
O=C(/C=C/c1ccccc1)NC(NC(=S)Nc1cccc(O)c1)C(Cl)(Cl)Cl (stereo not drawn) | 96 | 101 | 100 | 95 | 98 | 98
C=CCN(C(=O)C1=NN(C2CCS(=O)(=O)C2)C(=O)CC1)c1nc(-c2ccc([N+](=O)[O-])cc2)cs1 (stereo not drawn) | 93 | 94 | 95 | 93 | 93 | 93
Cc1ccc(OCC(=O)N/N=C\c2ccncc2)c(C)c1 | 100 | 101 | 102 | 98 | 101 | 98
COc1cc2[nH]c(=S)n(CC3CCCO3)c(=O)c2cc1OC (stereo not drawn) | 99 | 104 | 104 | 105 | 104 | 104
Cc1nc(-c2cnn(-c3ccccc3)c2)c2cc(C)oc2n1 | 79* | 70* | 77* | 75* | 80 | 72*
Cc1nn(CC(=O)c2ccc(Cl)s2)c(C)c1[N+](=O)[O-] | 93 | 94 | 96 | 97 | 103 | 97
O=C(NNC(=S)NCc1ccc(Cl)cc1)c1ccc(Br)o1 | 80 | 78* | 90 | 77* | 96 | 90
COc1cc2[nH]c(=S)nc(NCCc3ccc(S(N)(=O)=O)cc3)c2cc1OC | 61* | 32* | 40* | 37* | 81 | 35*
CCOc1ccc2c(c1)c(N=NC(=N)N)c(O)n2C | 90 | 90 | 78* | 86 | 93 | 84
